The nature of assay [1]: ATG_NF_kB_CIS: Attagene CIS-FACTORIAL HepG2 Assay for human Nuclear Factor Kappa B (NF-kB) (AID 2282991). The note with it: HepG2 Attagene cis-factorial NF-kB reporter mRNA; actives raise or lower the signal. The method, boiled down:
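Endogenous transcription factor activity in HepG2 was captured via cis-regulated reporter constructs; after 24 h dosing, reporter mRNA was reverse-transcribed, amplified, fluorescently labelled and sized by capillary electrophoresis, with activity fitted bidirectionally relative to DMSO.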

Assay [2] in a line: ATG_NRF2_ARE_CIS: Attagene CIS-FACTORIAL HepG2 Assay for human Nuclear Factor Erythroid 2 Related Factor 2 (NFR2) response to Antioxidant Response Elements (ARE) (AID 2282992).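 On AC50: reporter mRNA level measured by RT-PCR and capillary electrophoresis fluorescence.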 As to conditions: HepG2 Attagene ARE/NRF2 reporter, transcription factor activity; actives raise or lower the signal. The method, boiled down:
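Fluorescence intensity of reporter-specific cDNA fragments, separated by capillary electrophoresis, reflects mRNA induction in transfected HepG2 cells at 24 h. Activity is fitted bidirectionally, DMSO serving as baseline.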

The nature of assay [3]: ATG_Oct_MLP_CIS: Attagene CIS-FACTORIAL HepG2 Assay for human Octamer-Binding Transcription Factor (Oct) (AID 2282993). As to conditions: HepG2 Attagene cis-factorial Oct reporter, mRNA; actives raise or lower the signal. The method, boiled down:
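Transient MRTU transfection of HepG2 → 24 h compound treatment → RNA isolation, reverse transcription, PCR → 6-FAM primer extension, HpaI digest → capillary electrophoresis. Activity fitted both directions against DMSO.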

For assay [4], the target named is Cellular tumor antigen p53 (Homo sapiens) (UniProt P04637). The experiment in a line: ATG_p53_CIS: Attagene CIS-FACTORIAL HepG2 Assay for human p53 Transcription Factor (AID 2282994). As to conditions: HepG2 p53 cis-element reporter, Attagene mRNA; actives raise or lower the signal. The method, boiled down: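 Transiently transfected HepG2 (multiple cis reporter transcription units); exposure 24 h; reporter RNA via RT-PCR, 6-FAM extension, 2 h HpaI digest at 37 C, CE detection; DMSO baseline.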
Chain of Cellular tumor antigen p53 (Homo sapiens) (P04637 whole entry, looked up): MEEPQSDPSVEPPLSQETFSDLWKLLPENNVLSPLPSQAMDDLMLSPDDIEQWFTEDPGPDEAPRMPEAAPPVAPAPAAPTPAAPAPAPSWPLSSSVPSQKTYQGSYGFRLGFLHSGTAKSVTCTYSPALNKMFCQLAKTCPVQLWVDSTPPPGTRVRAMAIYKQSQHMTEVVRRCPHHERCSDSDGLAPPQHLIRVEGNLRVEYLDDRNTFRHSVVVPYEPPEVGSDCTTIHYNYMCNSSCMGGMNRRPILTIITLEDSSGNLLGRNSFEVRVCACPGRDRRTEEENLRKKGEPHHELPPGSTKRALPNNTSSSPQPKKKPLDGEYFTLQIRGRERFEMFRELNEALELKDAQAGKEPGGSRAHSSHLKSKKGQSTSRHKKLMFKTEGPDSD

Assay [5] can be described thus: BSK_3C_TissueFactor: BioMAP Diversity Plus: 3C Assay for Tissue Factor Biomarker Activity (AID 2282997). As to conditions: BioMAP 3C HUVEC, tissue factor biomarker readout; actives raise or lower the signal. The method, boiled down:
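Cells used were primary human umbilical vein endothelial cells. They were dosed with chemical, and after 24 h Tissue Factor was quantified by ELISA. Curves were fitted bidirectionally with DMSO as baseline.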

Assay [6] in a line: BSK_3C_uPAR: BioMAP Diversity Plus: 3C Assay for Urokinase-type plasminogen activator receptor (uPAR) Biomarker Activity (AID 2282998). The note with it: BioMAP 3C HUVEC, uPAR biomarker ELISA; actives raise or lower the signal. The method, boiled down: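 ELISA readout of uPAR on human vascular endothelium (umbilical vein primary cells), taken 24 h after chemical dosing. Increases and decreases are both fitted relative to DMSO vehicle.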
On the technique in general: In an ELISA, binding on a coated surface is turned into a signal by an enzyme label.

A short description of assay [7]: BSK_3C_VCAM1: BioMAP Diversity Plus: 3C Assay for Vascular cell adhesion molecule 1 (VCAM1) Biomarker Activity (AID 2282999). As to conditions: BioMAP 3C HUVEC, VCAM1 ELISA, cytokine-stimulated; actives raise or lower the signal. The method, boiled down:
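Activity fitted in both directions relative to DMSO, with ELISA measurement of the surface marker on primary HUVEC (3C) at 24 h post-treatment; parallel SRB staining (0.1% SRB, TCA-fixed, 560 nm) flagged overt cytotoxicity.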

The nature of assay [8]: BSK_4H_Eotaxin3: BioMAP Diversity Plus: 4H Assay for Eotaxin 3 Biomarker Activity (AID 2283000).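 On outcome: CCL26 protein level quantified by ELISA in parallel with SRB cytotoxicity check.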 The note with it: primary human endothelial cells (HUVEC); actives raise or lower the signal. The method, boiled down:
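Endothelial primary cells (human umbilical vein) exposed to compound for 24 h. ELISA detection of Eotaxin-3.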

Read-out in assay [9]: Intercellular Adhesion Molecule 1 (ICAM1), ICAM1 (gene 3383)
The experiment in a line: BSK_3C_ICAM1: BioMAP Diversity Plus: 3C Assay for Intercellular Adhesion Molecule 1 (ICAM1) Biomarker Activity (AID 2283003). The note with it: primary human endothelial cells (HUVEC); actives raise or lower the signal. The method, boiled down:
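Using DMSO as baseline, bidirectional curve fitting was applied to ICAM-1 ELISA signals from HUVEC in the 3C system, measured 24 h after compound addition.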

For assay [10], the target named is human RAR-related Orphan Receptor beta (RORb), RORB (gene 6096) (UniProt Q92753). Briefly: ATG_RORb_TRANS: Attagene TRANS-FACTORIAL HepG2 Assay for human RAR-related Orphan Receptor beta (RORb) (AID 2283010; active means hit-call score of the fitted dose curve at least 0.9, where 1 is the maximum). The method, boiled down: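 Multiplexed transcription-factor reporter assay: HepG2 cells transiently carrying NR-Gal4/GAL4-UAS constructs, 24 h treatment, mRNA quantified by RT-PCR plus capillary electrophoresis fluorescence; activity scored as induction over DMSO.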
Chain of human RAR-related Orphan Receptor beta (RORb), RORB (gene 6096) (Q92753 whole entry, looked up, the tested form may be a part): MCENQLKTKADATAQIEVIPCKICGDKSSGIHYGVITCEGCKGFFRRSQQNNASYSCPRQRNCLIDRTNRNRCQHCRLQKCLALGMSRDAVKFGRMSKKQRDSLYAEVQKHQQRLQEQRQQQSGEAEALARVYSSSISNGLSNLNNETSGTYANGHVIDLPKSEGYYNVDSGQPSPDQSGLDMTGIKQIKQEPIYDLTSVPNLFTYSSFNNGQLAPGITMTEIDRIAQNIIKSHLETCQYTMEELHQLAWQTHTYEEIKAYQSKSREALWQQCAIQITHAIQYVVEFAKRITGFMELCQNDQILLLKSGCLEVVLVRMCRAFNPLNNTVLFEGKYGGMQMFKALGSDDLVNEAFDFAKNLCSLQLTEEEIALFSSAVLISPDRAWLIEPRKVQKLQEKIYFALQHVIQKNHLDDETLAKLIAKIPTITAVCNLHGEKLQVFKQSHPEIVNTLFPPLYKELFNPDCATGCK

In assay [11] the target is human RAR-related Orphan Receptor gamma (RORg), RORC (gene 6097) (UniProt P51449). The experiment in a line: ATG_RORg_TRANS: Attagene TRANS-FACTORIAL HepG2 Assay for human RAR-related Orphan Receptor gamma (RORg) (AID 2283011; active means hit-call score of the fitted dose curve at least 0.9, where 1 is the maximum). The method, boiled down:
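Activity is scored as increase in GAL4-UAS reporter mRNA over DMSO, detected by fluorescent RT-PCR and capillary electrophoresis in HepG2 cells transiently expressing a RORg-Gal4 chimera, 24 h after dosing.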

Assay [12] deals with Retinoic acid receptor RXR-alpha (Homo sapiens) (UniProt P19793). Briefly: ATG_RXRa_TRANS: Attagene TRANS-FACTORIAL HepG2 Assay for human Retinoid X Receptor alpha (RXRa) (AID 2283012; active means hit-call score of the fitted dose curve at least 0.9, where 1 is the maximum). The method, boiled down:
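Chimeric NR-GAL4 trans-activation in HepG2, 24 h treatment; reporter transcripts quantified by fluorescence on capillary electrophoresis, analysed for upward change from DMSO.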

Assay [13] deals with human Peroxisome Proliferator-activated Receptor alpha (PPARa), PPARA (gene 5465) (UniProt Q07869). The experiment in a line: ATG_PPARa_TRANS: Attagene TRANS-FACTORIAL HepG2 Assay for human Peroxisome Proliferator-activated Receptor alpha (PPARa) (AID 2283001; active means hit-call score of the fitted dose curve at least 0.9, where 1 is the maximum). The method, boiled down:
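Transfected HepG2 cells treated with test chemical for 24 h. RNA isolated, reverse-transcribed with oligo(dT), PCR-amplified, FAM-labelled and HpaI-digested. Fragments sized by capillary electrophoresis; gain-of-signal fit relative to DMSO.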

The target in assay [14] is human Retinoic Acid Receptor beta (RARb), RARB (gene 5915) (UniProt P10826). Briefly: ATG_RARb_TRANS: Attagene TRANS-FACTORIAL HepG2 Assay for human Retinoic Acid Receptor beta (AID 2283004; active means hit-call score of the fitted dose curve at least 0.9, where 1 is the maximum). The method, boiled down:
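HepG2, transient MRTU transfection, NR–Gal4 chimera, 24 h treatment; RT-PCR plus CE fluorescence detection of reporter mRNA; gain of signal vs DMSO.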

Assay [15] concerns the target Retinoic acid receptor alpha (Homo sapiens) (UniProt P10276). Briefly: ATG_RARa_TRANS: Attagene TRANS-FACTORIAL HepG2 Assay for human Retinoic Acid Receptor alpha (RARa) (AID 2283005; active means hit-call score of the fitted dose curve at least 0.9, where 1 is the maximum). The method, boiled down:
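Reporter transcripts, measured by RT-PCR with fluorescent labeling and capillary electrophoresis after 24 h dosing, reflect activity of an exogenous human RARa–GAL4 fusion in transiently transfected HepG2. Fitted for increase relative to DMSO.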

Assay [16] addresses Peroxisome proliferator-activated receptor gamma (Homo sapiens) (UniProt P37231). Briefly: ATG_PPARg_TRANS: Attagene TRANS-FACTORIAL HepG2 Assay for human Peroxisome Proliferator-activated Receptor-gamma (PPARg) (AID 2283007; active means hit-call score of the fitted dose curve at least 0.9, where 1 is the maximum). The method, boiled down:
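A TRANS-format multiplexed reporter assay measures activity of an exogenous chimeric NR-Gal4 protein in HepG2 cells. After 24 h of chemical exposure, reporter transcripts are amplified, fluorescently labelled and sized by capillary electrophoresis, with gain of signal scored against DMSO.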

In assay [17] the target is Nuclear receptor subfamily 1 group I member 2 (Homo sapiens) (UniProt O75469). The experiment in a line: ATG_PXR_TRANS: Attagene TRANS-FACTORIAL HepG2 Assay for human Pregnane X Receptor (PXR) (AID 2283008; active means hit-call score of the fitted dose curve at least 0.9, where 1 is the maximum). The method, boiled down:
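Transient HepG2 transfectants carrying multiplexed reporter transcription units; PXR activity read through a Gal4 chimera. 24 h exposure. RT-PCR/CE fluorescence; upward curve fit referenced to DMSO.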

Assay [18] addresses human Retinoic Acid Receptor gamma (RARg), RARG (gene 5916) (UniProt P13631). Briefly: ATG_RARg_TRANS: Attagene TRANS-FACTORIAL HepG2 Assay for human Retinoic Acid Receptor gamma (RARg) (AID 2283009; active means hit-call score of the fitted dose curve at least 0.9, where 1 is the maximum). The method, boiled down:
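Gain-of-signal relative to DMSO is reported from fluorescent capillary electrophoresis of RT-PCR reporter products. These came from HepG2 cells expressing transfected RARg-GAL4 chimeras with UAS reporters, harvested 24 h after dosing.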

Assay [19] in a line: BSK_3C_Proliferation: Cell Proliferation Assessment in the BioMAP Diversity Plus: 3C Assay (AID 2283006). The note with it: primary human endothelial cells (HUVEC). The method, boiled down:
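Measured here: sulforhodamine B (0.1%) staining of TCA-fixed sub-confluent umbilical vein endothelial cultures 48 h post-dosing, absorbance 560 nm. DMSO served as negative control and baseline; both signal gain and loss were modelled.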

Records with an inconclusive call do not appear. The source made the active and inactive calls. How the source made its calls, unless noted: active means hit-call score of the fitted dose curve at least 0.9, where 1 is the maximum; inactive means score below 0.9.

Chain of human Retinoic Acid Receptor beta (RARb), RARB (gene 5915) (P10826 whole entry, looked up, the tested form may be a part): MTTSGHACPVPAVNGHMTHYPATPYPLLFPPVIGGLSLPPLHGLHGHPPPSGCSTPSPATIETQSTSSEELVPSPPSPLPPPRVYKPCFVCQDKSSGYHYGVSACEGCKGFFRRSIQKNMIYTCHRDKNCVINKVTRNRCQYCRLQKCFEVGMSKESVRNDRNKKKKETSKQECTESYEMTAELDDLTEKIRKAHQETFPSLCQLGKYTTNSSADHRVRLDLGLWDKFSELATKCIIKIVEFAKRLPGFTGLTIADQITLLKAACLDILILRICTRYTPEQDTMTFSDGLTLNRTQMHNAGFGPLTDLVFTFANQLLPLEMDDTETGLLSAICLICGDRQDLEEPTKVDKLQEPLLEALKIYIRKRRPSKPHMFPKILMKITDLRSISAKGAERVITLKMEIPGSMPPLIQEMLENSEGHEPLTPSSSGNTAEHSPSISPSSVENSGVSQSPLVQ
Chain of human Retinoic Acid Receptor gamma (RARg), RARG (gene 5916) (P13631 whole entry, looked up, the tested form may be a part): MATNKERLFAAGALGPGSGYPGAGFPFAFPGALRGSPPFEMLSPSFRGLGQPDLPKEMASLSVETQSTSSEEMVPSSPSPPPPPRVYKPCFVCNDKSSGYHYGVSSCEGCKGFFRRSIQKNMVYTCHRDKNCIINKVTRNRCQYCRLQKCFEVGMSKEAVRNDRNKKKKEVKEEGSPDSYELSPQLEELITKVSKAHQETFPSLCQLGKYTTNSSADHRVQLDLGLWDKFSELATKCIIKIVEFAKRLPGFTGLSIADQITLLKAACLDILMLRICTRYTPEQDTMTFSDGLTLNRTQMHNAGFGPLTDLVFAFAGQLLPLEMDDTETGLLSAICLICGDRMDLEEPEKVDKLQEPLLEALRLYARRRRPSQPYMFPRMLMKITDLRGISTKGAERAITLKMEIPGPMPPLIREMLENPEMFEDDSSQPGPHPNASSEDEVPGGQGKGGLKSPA
Chain of human Peroxisome Proliferator-activated Receptor alpha (PPARa), PPARA (gene 5465) (Q07869 whole entry, looked up, the tested form may be a part): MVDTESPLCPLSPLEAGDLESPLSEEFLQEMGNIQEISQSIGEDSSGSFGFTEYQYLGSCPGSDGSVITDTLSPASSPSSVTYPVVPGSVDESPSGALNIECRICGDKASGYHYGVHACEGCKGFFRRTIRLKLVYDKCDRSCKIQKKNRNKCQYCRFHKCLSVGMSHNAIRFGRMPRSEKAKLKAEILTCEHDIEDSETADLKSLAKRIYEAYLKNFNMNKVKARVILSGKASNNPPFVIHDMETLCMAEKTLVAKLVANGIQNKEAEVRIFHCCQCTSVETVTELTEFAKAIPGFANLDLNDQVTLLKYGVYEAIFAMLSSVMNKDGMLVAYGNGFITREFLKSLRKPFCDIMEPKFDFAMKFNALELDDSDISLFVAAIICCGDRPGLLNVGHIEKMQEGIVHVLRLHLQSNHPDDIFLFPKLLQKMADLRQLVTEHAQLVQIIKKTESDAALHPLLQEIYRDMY
Chain of Retinoic acid receptor RXR-alpha (Homo sapiens) (P19793 whole entry, looked up, the tested form may be a part): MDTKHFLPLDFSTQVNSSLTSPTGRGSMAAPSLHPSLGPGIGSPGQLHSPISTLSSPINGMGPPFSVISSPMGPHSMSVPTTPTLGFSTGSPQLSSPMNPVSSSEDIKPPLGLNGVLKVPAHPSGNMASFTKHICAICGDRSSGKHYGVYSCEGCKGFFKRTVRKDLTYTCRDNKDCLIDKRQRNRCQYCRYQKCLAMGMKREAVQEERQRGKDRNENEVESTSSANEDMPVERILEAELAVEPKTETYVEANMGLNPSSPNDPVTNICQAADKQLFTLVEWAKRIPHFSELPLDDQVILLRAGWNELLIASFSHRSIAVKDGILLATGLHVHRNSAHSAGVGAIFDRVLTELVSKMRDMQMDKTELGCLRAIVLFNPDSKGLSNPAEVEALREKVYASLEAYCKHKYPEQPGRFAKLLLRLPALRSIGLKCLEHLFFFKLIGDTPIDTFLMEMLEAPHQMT
Chain of human RAR-related Orphan Receptor gamma (RORg), RORC (gene 6097) (P51449 whole entry, looked up, the tested form may be a part): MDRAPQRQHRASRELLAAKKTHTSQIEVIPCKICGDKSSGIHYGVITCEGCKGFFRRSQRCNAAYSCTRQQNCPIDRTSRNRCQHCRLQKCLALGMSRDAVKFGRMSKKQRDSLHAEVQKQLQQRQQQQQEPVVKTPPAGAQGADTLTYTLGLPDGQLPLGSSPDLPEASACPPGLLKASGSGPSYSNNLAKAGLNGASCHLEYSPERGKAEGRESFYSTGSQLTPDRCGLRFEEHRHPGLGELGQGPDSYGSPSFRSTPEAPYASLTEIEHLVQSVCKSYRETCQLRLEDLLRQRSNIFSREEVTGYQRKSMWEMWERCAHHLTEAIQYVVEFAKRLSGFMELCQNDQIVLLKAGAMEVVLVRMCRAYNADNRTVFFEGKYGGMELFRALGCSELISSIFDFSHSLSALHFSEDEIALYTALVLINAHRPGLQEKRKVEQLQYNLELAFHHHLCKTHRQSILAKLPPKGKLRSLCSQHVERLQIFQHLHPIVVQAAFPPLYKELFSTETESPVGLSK
Chain of Peroxisome proliferator-activated receptor gamma (Homo sapiens) (P37231 whole entry, looked up, the tested form may be a part): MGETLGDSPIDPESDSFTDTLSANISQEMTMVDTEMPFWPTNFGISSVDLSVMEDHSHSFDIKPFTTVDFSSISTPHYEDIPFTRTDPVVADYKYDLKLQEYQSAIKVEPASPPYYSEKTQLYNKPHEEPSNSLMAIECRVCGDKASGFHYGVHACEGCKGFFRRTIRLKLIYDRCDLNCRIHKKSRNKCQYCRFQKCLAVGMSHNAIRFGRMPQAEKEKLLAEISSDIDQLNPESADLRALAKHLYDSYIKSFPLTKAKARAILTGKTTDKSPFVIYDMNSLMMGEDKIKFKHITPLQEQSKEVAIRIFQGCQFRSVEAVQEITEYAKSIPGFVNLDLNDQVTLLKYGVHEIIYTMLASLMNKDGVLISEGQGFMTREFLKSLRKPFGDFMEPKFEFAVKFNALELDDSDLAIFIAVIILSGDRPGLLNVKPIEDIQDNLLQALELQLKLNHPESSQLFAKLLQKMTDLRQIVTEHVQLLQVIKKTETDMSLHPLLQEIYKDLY
Chain of Nuclear receptor subfamily 1 group I member 2 (Homo sapiens) (O75469 whole entry, looked up, the tested form may be a part): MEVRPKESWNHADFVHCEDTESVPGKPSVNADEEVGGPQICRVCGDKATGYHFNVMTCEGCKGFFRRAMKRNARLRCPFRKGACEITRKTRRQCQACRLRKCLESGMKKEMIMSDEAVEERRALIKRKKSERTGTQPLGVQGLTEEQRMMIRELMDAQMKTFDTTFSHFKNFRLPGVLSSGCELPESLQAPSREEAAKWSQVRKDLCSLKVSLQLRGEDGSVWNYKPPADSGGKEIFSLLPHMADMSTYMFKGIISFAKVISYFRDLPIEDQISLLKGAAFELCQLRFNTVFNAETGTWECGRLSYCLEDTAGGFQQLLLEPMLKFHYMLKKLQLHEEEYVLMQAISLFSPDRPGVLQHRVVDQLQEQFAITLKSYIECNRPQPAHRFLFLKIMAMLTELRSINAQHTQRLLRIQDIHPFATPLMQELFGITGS
Chain of Retinoic acid receptor alpha (Homo sapiens) (P10276 whole entry, looked up, the tested form may be a part): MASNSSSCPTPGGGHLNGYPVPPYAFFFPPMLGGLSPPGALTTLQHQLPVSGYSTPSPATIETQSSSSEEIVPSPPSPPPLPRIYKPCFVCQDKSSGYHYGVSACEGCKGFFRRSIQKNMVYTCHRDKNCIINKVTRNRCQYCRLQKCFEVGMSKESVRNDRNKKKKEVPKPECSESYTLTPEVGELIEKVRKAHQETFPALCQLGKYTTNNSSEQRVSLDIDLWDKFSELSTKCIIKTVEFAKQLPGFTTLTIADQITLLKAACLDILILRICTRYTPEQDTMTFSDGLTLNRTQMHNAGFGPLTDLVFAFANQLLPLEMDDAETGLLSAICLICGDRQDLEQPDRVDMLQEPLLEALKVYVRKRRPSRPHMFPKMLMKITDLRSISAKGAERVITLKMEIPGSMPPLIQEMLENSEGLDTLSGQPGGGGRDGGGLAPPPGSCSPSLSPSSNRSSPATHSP

For `On1ccccc1=S`, the AC50 (as a rule, the concentration at which the activity in the assay is half-maximal) in assay [1] was 10.2 µM (active); in assay [2], 12.2 µM (active); in assay [5], 18.6 µM (active); in assay [6], 28.4 µM (active); in assay [7] it was 24.7 µM (active); in assay [8] it was 16.1 µM (active). For the same compound, in [9], the AC50 is 24 µM (active). The compound was called inactive in assay [3], in assay [4], in assay [10], in [11] and in [12].

As for `Cc1c(-c2cccnc2)c2ccccc2n1CCCCC(=O)O`, the outcome in assay [2], in assay [3], in assay [4], in assay [5], in [6] and in [7] was inactive. For the same compound, the outcome in [8], in assay [13], in assay [9], in assay [14], in assay [15] and in assay [17] was inactive. For the same compound, the compound was called inactive in assay [18] and in [11]. Further, in assay [16], the AC50 is 22.4 µM (active).

Consider `CC(C)CC(C)(O)C#CC(C)(O)CC(C)C` (stereo unspecified), for which the result in [1], in assay [2], in assay [3], in assay [4], in assay [5] and in assay [6] was inactive. The outcome in [7], in [8], in assay [9], in [19], in assay [18] and in [12] was inactive.

Turning to `CCOCCO`, the result in assay [1], in assay [2], in assay [3], in assay [4], in assay [5] and in [6] was inactive. The outcome in [7], in [8], in assay [9] and in [14] was inactive.

Consider `CCOc1cccc(-n2cc(C(=O)N3CCN(c4cc(C(=O)O)c5ccccc5c4)CC3)nc2-c2ccc(C)cc2)c1`, for which the compound was called inactive in assay [1], in assay [4] and in assay [12]. Further, the AC50 in [2] is 8.42 µM (active); in assay [3], 25.4 µM (active); in assay [5] it was 28.7 µM (active); in assay [6], 13.9 µM (active); in assay [7], 27.9 µM (active); in assay [8] it was 33.1 µM (active). The AC50 in assay [9] was 29.7 µM (active); in assay [16], 7.92 µM (active).

With `C[C@](N)(Cc1ccc(O)c(O)c1)C(=O)O`, the result in assay [1], in assay [2], in assay [3], in [4], in [5] and in assay [6] was inactive. Further, the outcome in [7], in assay [8], in assay [9], in assay [14] and in assay [19] was inactive.

Turning to `Nc1nc2ncc(CNc3ccc(C(=O)N[C@@H](CCC(=O)O)C(=O)O)cc3)nc2c(=O)[nH]1`, the result in assay [1], in [2], in assay [3], in assay [4], in assay [5] and in assay [6] was inactive. Also, the outcome in assay [7], in assay [8], in assay [9], in [10], in assay [11] and in assay [12] was inactive.

As to `CCC(C)(C)C(=O)O[C@H]1C[C@@H](C)C=C2C=C[C@H](C)[C@H](CC[C@@H]3C[C@@H](O)CC(=O)O3)[C@H]21`, the call in assay [2], in assay [3], in [4], in assay [13], in assay [9] and in assay [16] was inactive. Moreover, the result in [18], in assay [11] and in assay [12] was inactive. Further, the AC50 in [5] was 20 µM (active); in [6] it was 16.9 µM (active); in [7], 29.9 µM (active); in assay [8], 34.5 µM (active).

As to `CC(=O)c1ccc2c(c1)[C@H](NC(=O)c1ccc(F)cc1)[C@@H](O)C(C)(C)O2`, the result in assay [2], in assay [3], in [4], in assay [5], in assay [6] and in assay [7] was inactive. For the same compound, the result in [8], in [13], in assay [9], in assay [14], in assay [16] and in [18] was inactive. The compound was called inactive in assay [10] and in [11]. Also, the AC50 in assay [17] was 12.7 µM (active).

These data come from PubChem BioAssay (EPA / NIEHS).
